# Reference: PubChem BioAssay AID1159580 (chemical genetic matrix, 2015)
# Several values for one entry are separate records, joined by “and”; a condition that tells them apart may be missing. Identical values can stand only once. Hit rate of the full screen: of about 5,500 compounds, about 2,000 (36%) were called active. Roughly 18% stayed inconclusive and do not appear here. Some of the results follow. Unmarked numbers belong to inactive results. Cut-off read from the data, not from the text of the source: active = normalized growth mostly below about 0.91 (no sharp cut-off); inconclusive = no clear call, values can overlap the other calls; inactive = mostly above about 0.92.
# Test: chemical genetic growth profiling, strain panel (AID 1159580);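 note: tested at 20 µM; growth read once vehicle control cultures reached saturation at 30 °C; 1 = growth at the plate median or of vehicle wells; lower values mean less growth of the strain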
# Conditions: S. cerevisiae deletion strains, growth OD
structure (smiles),measurement,setting,value
CN1CCN(CCC=C2c3ccccc3Sc3ccc(S(=O)(=O)N(C)C)cc32)CC1,normalized growth,"locus YAL013W, strain DEP1, hits give low values",1.01
same,normalized growth,"locus YAL021C, strain ccr4, hits give low values",0.987
same,normalized growth,"locus YAL026C, strain drs2, hits give low values",0.767 (active)
same,normalized growth,"locus YAL030W, strain snc1, hits give low values",0.991
same,normalized growth,"locus YBL061C, strain skt5, hits give low values",0.973
same,normalized growth,"locus YBR009C, strain hhf1, hits give low values",0.931
same,normalized growth,"locus YBR021W, strain FUR4, hits give low values",0.978
same,normalized growth,"locus YBR023C, strain chs3, hits give low values",0.919
same,normalized growth,"locus YBR171W, strain sec66, hits give low values",1.01
same,normalized growth,"locus YBR229C, strain ROT2, hits give low values",1.01
same,normalized growth,"locus YBR231C, strain swc5, hits give low values",0.945
same,normalized growth,"locus YBR279W, strain paf1, hits give low values",0.964
same,normalized growth,"locus YCL011C, strain gbp2, hits give low values",1.01
same,normalized growth,"locus YCL016C, strain dcc1, hits give low values",0.971
same,normalized growth,"locus YCL029C, strain bik1, hits give low values",0.978
same,normalized growth,"locus YCL061C, strain MRC1, hits give low values",0.953
same,normalized growth,"locus YCL069W, strain vba3, hits give low values",0.971
same,normalized growth,"locus YCR088W, strain abp1, hits give low values",1.01
same,normalized growth,"locus YDL005C, strain med2, hits give low values",0.996
same,normalized growth,"locus YDL035C, strain GPR1, hits give low values",1
same,normalized growth,"locus YDL040C, strain nat1, hits give low values",0.993
same,normalized growth,"locus YDL074C, strain BRE1, hits give low values",0.989
same,normalized growth,"locus YDL101C, strain DUN1, hits give low values",1
same,normalized growth,"locus YDL134C, strain PPH21, hits give low values",1
same,normalized growth,"locus YDL185W, strain tfp1, hits give low values",0.989
same,normalized growth,"locus YDL192W, strain arf1, hits give low values",0.991
same,normalized growth,"locus YDR001C, strain nth1, hits give low values",1.01
same,normalized growth,"locus YDR069C, strain doa4, hits give low values",1
same,normalized growth,"locus YDR101C, strain arx1, hits give low values",0.95
same,normalized growth,"locus YDR137W, strain rgp1, hits give low values",1.23 [resistant] (active)
same,normalized growth,"locus YDR150W, strain NUM1, hits give low values",1.02
same,normalized growth,"locus YDR159W, strain sac3, hits give low values",0.936
same,normalized growth,"locus YDR162C, strain NBP2, hits give low values",1
same,normalized growth,"locus YDR195W, strain ref2",1.1
same,normalized growth,"locus YDR297W, strain sur2, hits give low values",0.975
same,normalized growth,"locus YDR318W, strain mcm21, hits give low values",0.911 (active)
same,normalized growth,"locus YDR334W, strain swr1, hits give low values",1.01
same,normalized growth,"locus YDR335W, strain msn5, hits give low values",0.953
same,normalized growth,"locus YDR388W, hits give low values",0.922 (active)
same,normalized growth,"locus YDR392W, strain spt3, hits give low values",0.456 (active)
same,normalized growth,"locus YDR502C, strain sam2, hits give low values",0.931
same,normalized growth,"locus YEL003W, strain gim4, hits give low values",1.01
same,normalized growth,"locus YEL037C, strain rad23, hits give low values",1
same,normalized growth,"locus YEL061C, strain CIN8 (second series), hits give low values",0.998
same,normalized growth,"locus YEL061C, strain CIN8, hits give low values",1.02
same,normalized growth,"locus YER015W, strain faa2, hits give low values",0.985
same,normalized growth,"locus YER016W, strain bim1, hits give low values",0.992
same,normalized growth,"locus YER110C, hits give low values",0.977
same,normalized growth,"locus YER111C, strain swi4, hits give low values",0.988
same,normalized growth,"locus YER155C, strain BEM2 (second series), hits give low values",0.681 (active)
same,normalized growth,"locus YER155C, strain BEM2, hits give low values",0.999
same,normalized growth,"locus YER167W, strain BCK2, hits give low values",1
same,normalized growth,"locus YFR010W, strain ubp6, hits give low values",0.965
same,normalized growth,"locus YGL078C, strain dbp3, hits give low values",0.996
same,normalized growth,"locus YGL086W, strain mad1, hits give low values",0.946
same,normalized growth,"locus YGL167C, strain pmr1, hits give low values",1.01
same,normalized growth,"locus YGL173C, strain kem1, hits give low values",0.969
same,normalized growth,"locus YGL227W, strain vid30, hits give low values",1.02
same,normalized growth,"locus YGL240W, strain doc1, hits give low values",0.921
same,normalized growth,"locus YGL248W, strain PDE1, hits give low values",1
same,normalized growth,"locus YGL253W, strain hxk2, hits give low values",0.889 (active)
same,normalized growth,"locus YGR135W, strain pre9, hits give low values",0.904
same,normalized growth,"locus YGR252W, strain gcn5, hits give low values",0.711 (active)
same,normalized growth,"locus YHR013C, strain ard1, hits give low values",0.944
same,normalized growth,"locus YHR027C, strain rpn1, hits give low values",0.99
same,normalized growth,"locus YHR030C, strain SLT2, hits give low values",1.01 and 0.981
same,normalized growth,"locus YHR079C, strain IRE1 (second series), hits give low values",0.933
same,normalized growth,"locus YHR079C, strain IRE1, hits give low values",0.98
same,normalized growth,"locus YHR094C, strain hxt1, hits give low values",0.972
same,normalized growth,"locus YHR129C, strain ARP1, hits give low values",1.01
same,normalized growth,"locus YHR142W, strain chs7, hits give low values",0.86 (active)
same,normalized growth,"locus YHR200W, strain rpn10, hits give low values",0.96
same,normalized growth,"locus YIL066C, strain RNR3, hits give low values",1.01
same,normalized growth,"locus YIL073C, strain SPO22, hits give low values",1.02
same,normalized growth,"locus YIL125W, strain kgd1, hits give low values",0.997
same,normalized growth,"locus YIR030C, strain dcg1, hits give low values",0.98
same,normalized growth,"locus YJL092W, strain hpr5, hits give low values",0.977
same,normalized growth,"locus YJL095W, strain BCK1 (second series), hits give low values",0.973
same,normalized growth,"locus YJL095W, strain BCK1, hits give low values",0.992 and 0.978
same,normalized growth,"locus YJL115W, strain asf1, hits give low values",1
same,normalized growth,"locus YJL129C, strain trk1, hits give low values",1.03
same,normalized growth,"locus YJL134W, strain LCB3, hits give low values",1.01
same,normalized growth,"locus YJL154C, strain vps35, hits give low values",1.01
same,normalized growth,"locus YJL164C, strain tpk1, hits give low values",0.972
same,normalized growth,"locus YJL166W, strain qcr8, hits give low values",0.979
same,normalized growth,"locus YJL168C, strain set2, hits give low values",0.971
same,normalized growth,"locus YJL187C, strain SWE1 (second series), hits give low values",1.01
same,normalized growth,"locus YJL187C, strain SWE1, hits give low values",0.994
